Laboratory results reported in ChEMBL document CHEMBL3988442, “University of Dundee, Small-Polar-MMV Screening Library” (2021).
The whole screen tested about 48,000 compounds, of which about 13,000 (27%) showed an effect of 50% or more. Some of the results follow.

The compounds below were run on Wolbachia pipientis (assay: Anti-Wolbachia Cell-Based Screen). Details: 5 µM.
Format: functional
Design: scale not given: in the data most compounds retested in dose-response had high values

SMILES	Percent Effect
COc1c(CNCc2ccc(CN(C)C)cc2)c(C(C)C)nn1C	-2.323%
CCC(O)CN1CCN(C(=O)c2csc(COC)n2)CC1 (configuration not stated)	-26.29%
Cc1ccn2c(=O)cc(CSCC(=O)Nc3nnc(C(C)C)s3)nc2c1	111%
Cc1nc(C)c(C(=O)NCC(c2ccccc2Cl)N2CCOCC2)s1 (configuration not stated)	6.115%
Fc1cccc2ncnc(NCC3(N4CCOCC4)CCSC3)c12 (configuration not stated)	-8.869%
O=C(c1ccc(-n2cccn2)nc1)N1CCC(c2ccc(O)cc2)CC1	-5.1%
Cc1n[nH]c(C)c1CCC(=O)NCC1CCCN(C2CCCC2)C1 (configuration not stated)	80.33%
Cc1n[nH]c(C)c1NC(=O)c1cccc(OCC(F)(F)F)n1	9.795%
Cc1nc2n(n1)CC(NCCCc1nc(-c3cccs3)no1)CC2 (configuration not stated)	-18.09%
Cc1noc(C)c1CN1C(=O)[C@H]2CC[C@@H]1CN(Cc1cccc(O)c1)C2	-12.83%
Cc1cccc(CN2CCc3ncnc(N4CCOCC4)c3CC2)n1.O=C(O)C(F)(F)F	-7.957%
Cc1cc(N(C)Cc2noc(C)n2)n2nc(C)c(C)c2n1	14.08%
CC(C)c1cc(C(=O)NCCc2nc3c(s2)CCC3)n(C)n1	118.8%
CCN(Cc1cnn(C)c1)S(=O)(=O)c1ccc(NC(C)=O)cc1	-1.303%
O=C(CN1C(=O)CCC1=O)N1CCOCC1	-0.7877%
Cn1ccnc1-c1ccc(NCCC2COc3ccccc3O2)nn1 (configuration not stated)	7.675%
O=C(CCc1ccncc1)NCCOc1ncc(Cl)cc1Cl	-8.284%
CS(=O)(=O)NCC1CCCCN1Cc1ccccc1C#N (configuration not stated)	1.848%
CCc1n[nH]c(C2CN(C(=O)CCc3cccs3)CCO2)n1 (configuration not stated)	3.606%
CN(Cc1ccco1)C1CCC12CCN(C(=O)C1CCOCC1)CC2.O=C(O)C(F)(F)F (configuration not stated)	-16.55%
CCOCC(=O)NC1(c2cccc(Br)c2)CC1	-23.15%
O=C(Cc1ccccn1)N1CCC2(CC1)[C@H](O)C[C@@H]2O	131.3%
CC(C)NC(=O)C1CCN(c2nc3nc[nH]c(=O)c3s2)CC1	92.05%

SMILES	Percent Effect
O=C(NC1CCCc2nc(N3CCOCC3)ncc21)C1CCCCC1 (configuration not stated)	91.3%
CCc1ccc(C(=O)N2CCCC(c3nn[nH]n3)C2)cc1 (configuration not stated)	6.219%
CCn1nccc1CNC(=O)C1CC1	8.516%
CNS(=O)(=O)c1cc(C(=O)N(C)Cc2sccc2C)c(C)o1	-10.4%
CCN(CC)CCn1cc(NC(=O)c2ccccc2OC)cn1	7.312%
CCN(C)C(=O)[C@H]1C[C@@](CC(C)C)(C(=O)OC)N(C)[C@H]1c1cccnc1	5.067%
CC(C)c1cc(C(=O)N2C[C@H]3CC[C@@H]2CN(Cc2ccccn2)C3)no1	-1.053%
CC(C)c1nsc(NC2CCOC3(CCCC3)C2)n1 (configuration not stated)	-5.666%
O=C(c1ncoc1C1CC1)N1CCN(CCOc2ccccc2)CC1	94.73%
COCc1cncc2c1CCN(C(=O)c1cscn1)C2	104.1%
CCc1sc(C(=O)Nc2cnn(CC(=O)NC3CC3)c2)cc1C	-4.419%
CCN(C)c1ccc(CNC(=O)c2cc(C(N)=O)cs2)cc1F	-17.75%
CN(C)Cc1nc2c(o1)CN(C(=O)c1ccncc1F)C2	-6.758%
CC(CCNC(=O)N(C)CC1CCOCC1)N1CCCCC1 (configuration not stated)	-7.573%
Cc1cnn(CC2CCCN2Cc2nc3ccccc3nc2C)c1 (configuration not stated)	3.797%
Cc1ccc(C(C)N(C)CCS(=O)(=O)CCC(N)=O)cc1 (configuration not stated)	1.361%
COc1ncccc1C(=O)N1CCN(C(=O)Cc2ccccn2)CC1	10.82%
CCOCC(=O)NCCn1ccc(-c2ccccn2)n1	107%
Cc1ncc(S(C)(=O)=O)c(N2CCCN(Cc3ccccn3)CC2)n1	10.32%
CC(=O)N(Cc1ncc(C(C)C)o1)C1CCN(Cc2nccn2C)C1 (configuration not stated)	-4.268%
CCc1nc(C2CCCN2Cc2nnc(CC)o2)no1 (configuration not stated)	-8.839%
CCOc1ccc(NC(=O)NC2CCc3[nH]ncc3C2)cn1 (configuration not stated)	-9.557%
COCc1noc(-c2ccc(N3CCCCC3CCCO)nc2)n1 (configuration not stated)	5.834%

SMILES	Percent Effect
Cc1cnn(CCNCc2ccccc2C#N)c1	-11.13%
CN1CC(=O)N(c2ccsc2)CC12CCN(C(=O)c1ccccc1)C2.O=C(O)C(F)(F)F (configuration not stated)	8.898%
CC(=O)N1CCCc2ccc(S(=O)(=O)N3CCCCC3C)cc21 (configuration not stated)	-24.19%
Cc1cnc(CNC(=O)[C@@]23CCO[C@@H]2CCN(C2CCCC2)C3)cn1.O=C(O)C(F)(F)F	116.3%
CN(C)c1nc2c(c(NCc3cc(O)ncn3)n1)CCCC2	14.14%
Cc1nc(CN2CC[C@@H](OCC3CC3)[C@@H]2Cc2cccnc2)cs1.O=C(O)C(F)(F)F.O=C(O)C(F)(F)F	96.59%
NC(=O)N1CCCN(CCc2nc(-c3cccc(Cl)c3)no2)CC1	5.099%
Cc1cnn(C2CN(Cc3nc(-c4cccnc4)no3)C2)c1	94.26%
CC(CC#N)n1ccc(C(F)(F)F)n1 (configuration not stated)	86%
O=C(CCC1CCCO1)NCCCC(=O)Nc1ccc(Cl)cc1 (configuration not stated)	132.9%
CCS(=O)(=O)N1CCc2ccc(=O)n(CC3CC3)c2CC1	-6.425%
COc1cccc(C(=O)N2CCOCC2CN(C)C)c1OC.O=CO (configuration not stated)	3.966%
COC1CCN(C(=O)CCn2ccc(=O)[nH]c2=O)CC1	-8.705%
O=C(c1cccc(S(=O)(=O)NCCc2cscn2)c1)N1CCOCC1	-14.28%
O=C(NCC1(O)CCCCC1)c1coc(COc2cccc(F)c2)n1	-6.674%
c1ccc2[nH]c(C3CCN(Cc4noc(C5CC5)n4)CC3)cc2c1	-4.924%
O=C(CCc1ccc(F)cc1)NCc1ccnc(NC2CC2)c1	-8.812%
N#Cc1cc(CSCCN2CCOCC2)ccc1F	-6.22%
CC(C)CNc1c(NCc2ccco2)c(=O)c1=O	131.9%
CC(c1nc(C2CC2)no1)N1CCC(NS(=O)(=O)c2cccs2)CC1 (configuration not stated)	7.931%
CCn1c(=O)c2sccc2n(CC(=O)Nc2cccc(Cl)c2)c1=O	148.7%
O=C(O)C(F)(F)F.c1ccc(CN2CCc3ncnc(-c4ccoc4)c3CC2)nc1	-8.699%
CCCn1ncc(CN(Cc2cccnc2)Cc2cccs2)c1C	103.6%

SMILES	Percent Effect
N#CC1COCCN1C(=O)c1ccc2[nH]ccc2c1 (configuration not stated)	142.7%
Cc1ccc(NC(=O)NC(C)c2nc[nH]n2)s1 (configuration not stated)	10.15%
O=C(O)C(F)(F)F.O=C(O)C(F)(F)F.O=C(O)c1c(-c2ccncc2)ncc2c1CCN(C1CCOC1)C2 (configuration not stated)	-10.9%
Cc1cc(NC(=O)NC(C)(C)c2nc(C)c(C)s2)no1	5.891%
Cc1nn(C)c(NC(=O)C2SCCc3ccccc32)c1C (configuration not stated)	-51.32%
CC(C)NC(=O)N1C[C@@H](F)[C@@H](OCc2nc3ccccc3o2)C1	-6.815%
O=C(CC1CCCC1)NCCNCc1cccc2c1OCCO2	-15.98%
Cc1noc([C@H]2C[C@H]3CN(C(=O)C4CCOCC4)CC[C@@H]3O2)n1	-6.774%
O=C(Nc1cccnc1)[C@H]1C[C@@H]2CCN(c3nncs3)C[C@H]2O1.O=C(O)C(F)(F)F.O=C(O)C(F)(F)F	12.63%
Cc1ccc(S(C)(=O)=O)cc1C(=O)NS(C)(=O)=O	-9.422%
Cl.Cl.c1c(CN2CCCCC2)nc2n1CCNC2	4.844%
C=Cn1ncc(CN2C[C@@H]3C[C@@H](O)CN3C[C@@H]2Cc2ccccc2)c1C	135.2%
CC(=O)N1CCc2ncc(CNC(=O)C3CCC3)n2CC1	106.1%
CCc1ccc(C2CCCN2C(=O)CNC(=O)CCC(C)C)o1 (configuration not stated)	9.018%
COc1ccc(N2CCC(N(C)C(=O)Nc3ccncc3)CC2)cc1	86.34%
COCCN(C)C[C@H]1C[C@@H](CO)CN(C(=O)c2ccn(C)c(=O)c2)C1	96.22%
Cc1cccc(C2(C(=O)NS(=O)(=O)c3cnn(C)c3)CCCC2)c1	-9.611%
O=C(C1CCOCC1)N1CCN2C(=O)N(Cc3ccc(F)cc3)C[C@H]2C1	-6.376%
CN(C)c1ncccc1CNS(=O)(=O)c1cc(F)ccc1F	114.6%
COc1ncccc1C(=O)NC1(c2cccc(F)c2)CCOCC1	0.9313%
Cc1cccc(-c2ccc3nc(C4CCN(CC5CC5)CC4)nn3c2)c1.O=C(O)C(F)(F)F	10.89%
COc1ccc(C2=CCN(C(=O)C3CCC3)CC2)cc1	121.8%
CSCC(C)N(C)C(=O)CN1CCN(c2ccccn2)CC1 (configuration not stated)	-3.468%

SMILES	Percent Effect
COc1ccc(NC(=O)N2CCC(CSC)C2)cc1C (configuration not stated)	-50.59%
CCNC(=O)N1CCC2(CC1)CCn1c(-c3cccc(OC)c3)cnc12	-4.783%
O=C(CCc1cccnc1)N(Cc1ccsc1)CC1CCCO1 (configuration not stated)	-15.29%
CC(=O)c1cccc(OCC(=O)N(CC(C)C)C2CCN(C)CC2)c1	-3.463%
CS(=O)(=O)c1ccc(O[C@H]2COCCN(Cc3ccncc3)C2)cc1	8.188%
CCOCc1cnc2n1CCN(Cc1scnc1C)C2C.O=C(O)C(F)(F)F (configuration not stated)	-10.4%
CN(C)S(=O)(=O)N1CCN(c2nccc(C(F)(F)F)n2)CC1	-20.82%
O=C(NCC1(O)CCSC1)c1ccoc1 (configuration not stated)	12.35%
O=C(CNC1(CCO)CCOCC1)Nc1ccc(F)cc1F	0.1585%
CC(C)c1cc(C(=O)N2CCOCC2CC(=O)c2ccco2)nn1C (configuration not stated)	128.9%
COc1cccc(Nc2nc(C3CCNCC3)c3sc(C)c(C)n23)c1.Cl	130.3%
CCCc1noc(CN(C)Cc2ccc3c(c2)OCO3)n1	-4.394%
O=S1(=O)c2ccccc2C(O)CN1CCO (configuration not stated)	120.8%
CCNC(=O)NC(=O)CNc1cc(C#N)ccc1OCC	107.7%
CC(C)(N)c1cn([C@@H]2c3ccccc3C3(CCNCC3)[C@H]2O)nn1	-37.53%
CC(C)=CCN1CCC2(CC1)CC(=O)N(Cc1cc(F)cc(F)c1)C2	132.9%
Cc1ccc(N2CC[C@H]3CO[C@H](CN(C)Cc4ccco4)[C@H]3C2)nn1.O=C(O)C(F)(F)F.O=C(O)C(F)(F)F	95.46%
CC(C)(C)N1CCN(C(=O)Nc2cc(C(F)(F)F)c[nH]c2=O)CC1	82.7%
O=C(CCNC(=O)c1ccoc1)Nc1cc(F)ccc1F	-1.29%
Cc1cnn(CCNCC(O)COc2cccc(C(F)(F)F)c2)c1 (configuration not stated)	-5.996%
